Several values for one entry are separate records, joined by “and”; a condition that tells them apart may be missing. Equal entries are not always repeated. Out of some 5,500 compounds screened, about 2,000 (36%) were called active. About 18% were inconclusive and are not listed. Cut-off read from the data, not from the text of the source: active = normalized growth mostly below about 0.91 (no sharp cut-off); inconclusive = no clear call, values can overlap the other calls; inactive = mostly above about 0.92. This is one part of the list.
Test: chemical genetic growth profiling, strain panel (AID 1159580);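 note: tested at 20 µM; growth read once vehicle control cultures reached saturation at 30 °C; 1 = growth at the plate median or of vehicle wells; lower values mean less growth of the strain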
Conditions: S. cerevisiae deletion strains, growth OD

Measured: normalized growth

COc1cc([C@@H]2c3cc4c(cc3[C@H](OC(C)=O)[C@H]3COC(=O)[C@@H]23)OCO4)cc(OC)c1OC
inactive: locus YAL021C, strain ccr4, stronger effect = lower value 1.01 | locus YAL026C, strain drs2, stronger effect = lower value 0.991 | locus YAL030W, strain snc1, stronger effect = lower value 1.01 | locus YBL061C, strain skt5, stronger effect = lower value 1.01 | locus YBR009C, strain hhf1, stronger effect = lower value 0.996 | locus YBR021W, strain FUR4, stronger effect = lower value 1.01 | locus YBR023C, strain chs3, stronger effect = lower value 1.01 | locus YBR171W, strain sec66, stronger effect = lower value 1 | locus YBR229C, strain ROT2, stronger effect = lower value 1.01 | locus YBR231C, strain swc5, stronger effect = lower value 1.01 | locus YBR279W, strain paf1, stronger effect = lower value 1 | locus YCL011C, strain gbp2, stronger effect = lower value 1 | locus YCL016C, strain dcc1, stronger effect = lower value 1 | locus YCL029C, strain bik1, stronger effect = lower value 1.01 | locus YCL069W, strain vba3, stronger effect = lower value 1 | locus YCR088W, strain abp1, stronger effect = lower value 0.982 | locus YDL005C, strain med2, stronger effect = lower value 1 | locus YDL035C, strain GPR1, stronger effect = lower value 1.02 | locus YDL040C, strain nat1, stronger effect = lower value 1 | locus YDL074C, strain BRE1, stronger effect = lower value 1.02 | locus YDL101C, strain DUN1, stronger effect = lower value 1.01 | locus YDL185W, strain tfp1, stronger effect = lower value 1.03 | locus YDL192W, strain arf1, stronger effect = lower value 1.04 | locus YDR001C, strain nth1, stronger effect = lower value 0.99 | locus YDR069C, strain doa4, stronger effect = lower value 1.01 | locus YDR101C, strain arx1, stronger effect = lower value 1.01 | locus YDR137W, strain rgp1, stronger effect = lower value 1.03 | locus YDR150W, strain NUM1, stronger effect = lower value 1.01 | locus YDR159W, strain sac3, stronger effect = lower value 1.01 | locus YDR162C, strain NBP2, stronger effect = lower value 1.01 | locus YDR195W, strain ref2 0.972 | locus YDR297W, strain sur2, stronger effect = lower value 1.01 | locus YDR318W, strain mcm21, stronger effect = lower value 1.02 | locus YDR334W, strain swr1, stronger effect = lower value 0.969 | locus YDR335W, strain msn5, stronger effect = lower value 1.01 | locus YDR388W, stronger effect = lower value 1.02 | locus YDR392W, strain spt3, stronger effect = lower value 0.998 | locus YDR502C, strain sam2, stronger effect = lower value 1.01 | locus YEL003W, strain gim4, stronger effect = lower value 0.998 | locus YEL037C, strain rad23, stronger effect = lower value 0.985 | locus YEL061C, strain CIN8 (second series), stronger effect = lower value 0.98 | locus YEL061C, strain CIN8, stronger effect = lower value 1.01 | locus YER015W, strain faa2, stronger effect = lower value 1.01 | locus YER016W, strain bim1, stronger effect = lower value 1.01 | locus YER110C, stronger effect = lower value 1.02 | locus YER111C, strain swi4, stronger effect = lower value 1.01 | locus YER155C, strain BEM2 (second series), stronger effect = lower value 1.01 | locus YER155C, strain BEM2, stronger effect = lower value 0.998 | locus YER167W, strain BCK2, stronger effect = lower value 1.02 | locus YFR010W, strain ubp6, stronger effect = lower value 0.98 | locus YGL078C, strain dbp3, stronger effect = lower value 1.03 | locus YGL086W, strain mad1, stronger effect = lower value 1.01 | locus YGL167C, strain pmr1, stronger effect = lower value 1 | locus YGL173C, strain kem1, stronger effect = lower value 1.01 | locus YGL227W, strain vid30, stronger effect = lower value 0.994 | locus YGL240W, strain doc1, stronger effect = lower value 1.01 | locus YGL248W, strain PDE1, stronger effect = lower value 1.01 | locus YGL253W, strain hxk2, stronger effect = lower value 1 | locus YGR078C, strain PAC10, stronger effect = lower value 1.02 | locus YGR135W, strain pre9, stronger effect = lower value 1.03 | locus YGR252W, strain gcn5, stronger effect = lower value 1.01 | locus YHR013C, strain ard1, stronger effect = lower value 1.01 | locus YHR027C, strain rpn1, stronger effect = lower value 0.993 | locus YHR030C, strain SLT2, stronger effect = lower value 1.01 and 0.979 | locus YHR079C, strain IRE1 (second series), stronger effect = lower value 1.03 | locus YHR079C, strain IRE1, stronger effect = lower value 0.985 | locus YHR094C, strain hxt1, stronger effect = lower value 1.03 | locus YHR129C, strain ARP1, stronger effect = lower value 1.01 | locus YHR142W, strain chs7, stronger effect = lower value 0.995 | locus YHR200W, strain rpn10, stronger effect = lower value 1.04 | locus YIL066C, strain RNR3, stronger effect = lower value 1.02 | locus YIL073C, strain SPO22, stronger effect = lower value 1.07 | locus YIL125W, strain kgd1, stronger effect = lower value 1.01 | locus YIR030C, strain dcg1, stronger effect = lower value 1.01 | locus YJL092W, strain hpr5, stronger effect = lower value 0.986 | locus YJL095W, strain BCK1 (second series), stronger effect = lower value 0.999 | locus YJL095W, strain BCK1, stronger effect = lower value 1.01 and 1.04 | locus YJL115W, strain asf1, stronger effect = lower value 0.993 | locus YJL129C, strain trk1, stronger effect = lower value 1.01 | locus YJL134W, strain LCB3, stronger effect = lower value 1.01 | locus YJL154C, strain vps35, stronger effect = lower value 0.978 | locus YJL164C, strain tpk1, stronger effect = lower value 1.01 | locus YJL166W, strain qcr8, stronger effect = lower value 1.02 | locus YJL168C, strain set2, stronger effect = lower value 1.02 | locus YJL187C, strain SWE1 (second series), stronger effect = lower value 1.02 | locus YJR043C, strain POL32, stronger effect = lower value 1.01 | locus YJR066W, strain TOR1, stronger effect = lower value 0.931 | locus YKL009W, strain mrt4, stronger effect = lower value 0.999 | locus YKL068W, stronger effect = lower value 1.01 | locus YKL085W, strain MDH1 (second series), stronger effect = lower value 1 | locus YKL085W, strain MDH1, stronger effect = lower value 1 | locus YKL160W, strain elf1, stronger effect = lower value 1.01 | locus YKL190W, strain CNB1, stronger effect = lower value 1.01 | locus YKR001C, strain vps1, stronger effect = lower value 1.03 | locus YKR026C, strain gcn3, stronger effect = lower value 0.997 | locus YKR091W, strain srl3, stronger effect = lower value 1 | locus YLL001W, strain dnm1, stronger effect = lower value 0.991 | locus YLL026W, stronger effect = lower value 1.01 | locus YLL041C, strain sdh2, stronger effect = lower value 0.997 | locus YLR027C, strain aat2, stronger effect = lower value 1 | locus YLR039C, strain RIC1, stronger effect = lower value 1.01 | locus YLR058C, strain SHM2, stronger effect = lower value 1.01 | locus YLR102C, strain apc9, stronger effect = lower value 1.03 | locus YLR113W, strain HOG1, stronger effect = lower value 1.08 | locus YLR221C, strain rsa3, stronger effect = lower value 1.01 | locus YLR258W, strain gsy2, stronger effect = lower value 1.01 | locus YLR262C, strain YPT6 (second series), stronger effect = lower value 0.956 | locus YLR262C, strain YPT6, stronger effect = lower value 1.07 | locus YLR268W, strain sec22, stronger effect = lower value 1.01 | locus YLR320W, strain mms22, stronger effect = lower value 1.01 | locus YLR330W, strain CHS5, stronger effect = lower value 1.01 | locus YLR342W, strain FKS1 (second series), stronger effect = lower value 1.02 | locus YLR342W, strain FKS1, stronger effect = lower value 1 | locus YLR357W, strain rsc2, stronger effect = lower value 0.973 | locus YLR370C, strain arc18, stronger effect = lower value 1.02 | locus YLR371W, strain rom2, stronger effect = lower value 1.02 | locus YLR384C, strain iki3, stronger effect = lower value 0.994 | locus YLR418C, strain cdc73, stronger effect = lower value 1.03 | locus YML016C, strain PPZ1, stronger effect = lower value 1.01 | locus YML032C, strain rad52, stronger effect = lower value 1.02 | locus YML120C, strain ndi1, stronger effect = lower value 1.01 | locus YML124C, strain tub3, stronger effect = lower value 1.02 | locus YMR058W, strain fet3, stronger effect = lower value 1 | locus YMR078C, strain ctf18, stronger effect = lower value 1.05 | locus YMR125W, strain sto1, stronger effect = lower value 0.986 | locus YMR129W, stronger effect = lower value 1 | locus YMR205C, strain PFK2, stronger effect = lower value 0.995 | locus YMR223W, strain ubp8, stronger effect = lower value 1.03 | locus YMR231W, strain pep5, stronger effect = lower value 1 | locus YMR263W, strain SAP30, stronger effect = lower value 1.01 | locus YMR307W, strain GAS1, stronger effect = lower value 1.04 | locus YNL067W, strain RPL9B, stronger effect = lower value 1.02 | locus YNL071W, strain lat1, stronger effect = lower value 0.991 | locus YNL183C, strain NPR1, stronger effect = lower value 0.972 | locus YNL209W, strain ssb2, stronger effect = lower value 0.989 | locus YNL233W, strain BNI4, stronger effect = lower value 1.01 | locus YNL248C, strain rpa49, stronger effect = lower value 0.961 | locus YNL250W, strain rad50, stronger effect = lower value 1.03 | locus YNL271C, strain bni1, stronger effect = lower value 1.02 | locus YNL298W, strain CLA4, stronger effect = lower value 1.02 | locus YNL307C, strain MCK1, stronger effect = lower value 1.02 | locus YNL322C, strain KRE1 (second series), stronger effect = lower value 1 | locus YNL322C, strain KRE1, stronger effect = lower value 1.01 | locus YNR049C, strain mso1, stronger effect = lower value 0.993 | locus YNR052C, strain pop2, stronger effect = lower value 1.03 | locus YOL006C, strain TOP1, stronger effect = lower value 1.07 | locus YOL012C, strain htz1 0.847 | locus YOL147C, strain pex11, stronger effect = lower value 1.01 | locus YOR001W, strain rrp6, stronger effect = lower value 0.987 | locus YOR061W, strain CKA2, stronger effect = lower value 1.01 | locus YOR069W, strain VPS5, stronger effect = lower value 1.01 | locus YOR070C, strain gyp1, stronger effect = lower value 1.01 | locus YOR080W, strain dia2, stronger effect = lower value 1 | locus YOR083W, strain WHI5, stronger effect = lower value 1.01 | locus YOR106W, strain vam3, stronger effect = lower value 1 | locus YOR136W, strain idh2, stronger effect = lower value 1.02 | locus YOR144C, strain elg1, stronger effect = lower value 1.01 | locus YOR184W, strain ser1, stronger effect = lower value 1.03 | locus YOR231W, strain MKK1, stronger effect = lower value 0.986 | locus YOR265W, strain rbl2, stronger effect = lower value 1 | locus YOR270C, strain vph1, stronger effect = lower value 0.847 | locus YOR290C, strain snf2, stronger effect = lower value 1.01 | locus YOR316C, strain cot1, stronger effect = lower value 1.01 | locus YPL051W, strain arl3, stronger effect = lower value 1.03 | locus YPL078C, strain atp4, stronger effect = lower value 0.978 | locus YPL106C, strain sse1, stronger effect = lower value 1.01 | locus YPL240C, strain hsp82, stronger effect = lower value 0.993 | locus YPL241C, strain CIN2, stronger effect = lower value 1.02 | locus YPL256C, strain CLN2, stronger effect = lower value 1 | locus YPR119W, strain clb2, stronger effect = lower value 1.04 | locus YPR141C, strain kar3, stronger effect = lower value 1.03 | locus YPR163C, strain tif3, stronger effect = lower value 1.03 | locus YPR167C, strain met16, stronger effect = lower value 1.01 | strain wtn01, stronger effect = lower value 1.03

From PubChem BioAssay AID1159580 (chemical genetic matrix, 2015)
